Data on eight compounds can be found in PubChem BioAssay (NCI).

Common to all, as to experiment: NCI-60 one-dose screen, 48 h (100 = growth as untreated, 0 = no growth, -100 = all killed)
One assay deals with SK-MEL-2 melanoma. The conditions noted are these: 10 µM unless noted.
Another assay concerns EKVX NSCLC. The conditions noted are these: 10 µM unless noted.
The next assay concerns SN12C renal. The note with it: 10 µM unless noted.
Another assay deals with TK-10 renal. The note with it: 10 µM unless noted.
For another assay, the system named is ACHN renal. The conditions noted are these: 10 µM unless noted.
The test system of a further assay is A498 renal. The conditions noted are these: 10 µM unless noted.
The next assay deals with CCRF-CEM leukemia. The note with it: 10 µM unless noted.
The subject of the next assay is MOLT-4 leukemia. The note with it: 10 µM unless noted.
For another assay, the system named is SR leukemia. The note with it: 10 µM unless noted.
For another assay, the system named is RPMI-8226 leukemia. The conditions noted are these: 10 µM unless noted.
The next assay has as its system OVCAR-8 ovarian. The note with it: 10 µM unless noted.
The next assay concerns OVCAR-5 ovarian. The conditions noted are these: 10 µM unless noted.
A further assay has as its system OVCAR-4 ovarian. The conditions noted are these: 10 µM unless noted.
The test system of another assay is SK-OV-3 ovarian. The conditions noted are these: 10 µM unless noted.
Another assay relates to IGROV1 ovarian. The note with it: 10 µM unless noted.
Another assay has as its system OVCAR-3 ovarian. The conditions noted are these: 10 µM unless noted.
The test system of the next assay is HS 578T breast. The note with it: 10 µM.
Another assay has as its system NCI/ADR-RES ovarian. The conditions noted are these: 10 µM unless noted.
The subject of another assay is UO-31 renal. The conditions noted are these: 10 µM unless noted.
The subject of the next assay is CAKI-1 renal. The conditions noted are these: 10 µM unless noted.

Compounds without any hit were thinned out: in the full panel of roughly 83,000, 20% have a hit.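 Results are percent growth after 48 hours of single-concentration exposure. 100 means growth as in untreated cells, lower positive values show inhibition; negative values down to -100 show cell death.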 A number with no mark means an inactive call. Active and inactive are the calls of the source. How the source made its calls: active means growth percent below 10; inactive means the rest.

Turning to `O=C(CN1CCN(c2ccccc2)CC1)N1CCN(c2nnc(-c3ccc(Cl)cc3)c(-c3ccc(Cl)cc3)n2)CC1`, the growth with SK-MEL-2 melanoma is 71.9%; in the assay with EKVX NSCLC it was 35%; with SN12C renal it was 62.7%; with TK-10 renal it was 73.4%; in the assay on ACHN renal it was 53.6%; with A498 renal, 62.6%. Also, the growth in the assay on CCRF-CEM leukemia is 29.4%; with MOLT-4 leukemia, 2% (active); in the assay on SR leukemia, 23.1%; in the assay on RPMI-8226 leukemia it was -39.6% (active); in the assay with OVCAR-8 ovarian, 68%; with OVCAR-5 ovarian, 111%. The growth in the assay on OVCAR-4 ovarian was 45.5%; in the assay with SK-OV-3 ovarian it was 103%; in the assay on IGROV1 ovarian, 50.7%; in the assay with OVCAR-3 ovarian, 64.3%; with HS 578T breast it was 77.5%; with NCI/ADR-RES ovarian, 60.4%.
Regarding `CCCCCCCCNC(C)C(O)c1ccc(SC(C)C)cc1` (stereo not drawn), the growth in the assay on SK-MEL-2 melanoma was 71.4%; in the assay with EKVX NSCLC, 25.2%; with SN12C renal, 60.9%; in the assay with UO-31 renal, 29.5%; with TK-10 renal it was 6.81% (active); with CAKI-1 renal it was -56.8% (active). Also, the growth in the assay on A498 renal is 96.8%; with CCRF-CEM leukemia, -0.667% (active); in the assay on MOLT-4 leukemia it was -46.6% (active); in the assay on SR leukemia, -55% (active); with RPMI-8226 leukemia, 14.8%; in the assay with OVCAR-8 ovarian, -5.31% (active). The growth with OVCAR-4 ovarian is 63.9%; in the assay with SK-OV-3 ovarian, 83.9%; in the assay with IGROV1 ovarian, 18.8%; with OVCAR-3 ovarian it was -83% (active); in the assay on HS 578T breast, 49.2%; in the assay with NCI/ADR-RES ovarian, 47.8%.
For `Cc1cc(NC(=O)C2c3ccccc3C(=O)N(CC(C)C)C2c2cccs2)no1` (stereo not drawn), the growth was 50.7% in the assay on SK-MEL-2 melanoma; -30.9% (active) with SN12C renal; -89.7% (active) with UO-31 renal; -5.69% (active) with TK-10 renal; 0.299% (active) with ACHN renal; -40.1% (active) with CAKI-1 renal. In addition, the growth in the assay on A498 renal was 113%; with CCRF-CEM leukemia it was -13% (active); with MOLT-4 leukemia, 16.7%; in the assay with SR leukemia, 7.23% (active); in the assay with RPMI-8226 leukemia it was 3.73% (active); in the assay on OVCAR-8 ovarian it was 3.68% (active). The growth with OVCAR-5 ovarian was 31.5%; in the assay with OVCAR-4 ovarian, -8.84% (active); in the assay on SK-OV-3 ovarian, 94.7%; with IGROV1 ovarian, 16.2%; with OVCAR-3 ovarian, -53.6% (active); in the assay on HS 578T breast, 67.7%.
As to `NC(N)=N/N=C\c1ccc(OCc2ccccc2)cc1`, the growth in the assay on SK-MEL-2 melanoma was 86.6%; in the assay with EKVX NSCLC, 88.6%; with SN12C renal it was 79.5%; in the assay with UO-31 renal, 64.6%; with TK-10 renal it was 73.4%; in the assay on ACHN renal, 75.7%. Also, the growth with CCRF-CEM leukemia was 72.3%; in the assay on MOLT-4 leukemia, 73.8%; in the assay with SR leukemia it was 75.4%; with RPMI-8226 leukemia, 83.4%; with OVCAR-8 ovarian it was 89.1%; in the assay with OVCAR-4 ovarian, 56.8%. In addition, the growth in the assay with SK-OV-3 ovarian is 77.1%; with IGROV1 ovarian, 77.7%; with OVCAR-3 ovarian it was 74.4%; in the assay with NCI/ADR-RES ovarian, 80%.
Regarding `Cc1ccc(CSCc2ccc(C(=O)NC3CC3)o2)cc1`, the growth was 75.6% with SK-MEL-2 melanoma; 83.2% with SN12C renal; 74.7% in the assay with UO-31 renal; 90.6% in the assay with TK-10 renal; 63.1% in the assay with ACHN renal; 64.5% in the assay on CAKI-1 renal. In addition, the growth is 53.3% with A498 renal; 62.1% in the assay on CCRF-CEM leukemia; 62.6% in the assay with MOLT-4 leukemia; 18.2% in the assay with SR leukemia; 52.1% with RPMI-8226 leukemia; 72% in the assay on OVCAR-8 ovarian. Moreover, the growth in the assay with OVCAR-5 ovarian was 76.3%; in the assay on OVCAR-4 ovarian, 69.1%; in the assay on SK-OV-3 ovarian, 108%; in the assay on OVCAR-3 ovarian, 74.6%; in the assay with HS 578T breast, 92.2%; with NCI/ADR-RES ovarian it was 64.3%.
As for `CCOC(=O)c1c(NC(=O)c2ccccc2)sc2c(O)c(CN(CC)CC)ccc12`, the growth is 7.87% (active) in the assay with SK-MEL-2 melanoma; 24.3% in the assay on SN12C renal; 37.5% in the assay on UO-31 renal; 19.8% with TK-10 renal; 29.5% in the assay with ACHN renal; 1.51% (active) in the assay with CAKI-1 renal. For the same compound, the growth with A498 renal was -22.7% (active); in the assay with CCRF-CEM leukemia it was 5.79% (active); in the assay on MOLT-4 leukemia it was 14%; in the assay with SR leukemia, 9.72% (active); in the assay with RPMI-8226 leukemia, 18.2%; in the assay with OVCAR-8 ovarian, 2.1% (active). Further, the growth in the assay on OVCAR-5 ovarian was 48.6%; in the assay with OVCAR-4 ovarian, 42.8%; in the assay with SK-OV-3 ovarian it was -14.8% (active); with IGROV1 ovarian, 22.4%; with OVCAR-3 ovarian, -61.6% (active); in the assay with HS 578T breast, 26.9%.
As for `COc1ccc(-c2[nH]nc(N)c2-c2cc(OC)c(OC)c(OC)c2)cc1`, the growth was 42.5% with SK-MEL-2 melanoma; 33% with SN12C renal; 20.4% in the assay on UO-31 renal; 34.9% with TK-10 renal; 25.5% with ACHN renal; 5.73% (active) in the assay on CAKI-1 renal. In addition, the growth with A498 renal is -8.24% (active); with CCRF-CEM leukemia it was -5.92% (active); in the assay on MOLT-4 leukemia, -2.96% (active); in the assay with SR leukemia it was -23.7% (active); in the assay with RPMI-8226 leukemia, -8.96% (active); with OVCAR-8 ovarian, 7.81% (active). The growth in the assay with OVCAR-5 ovarian was 38.8%; with OVCAR-4 ovarian, 64.2%; with SK-OV-3 ovarian, 4.97% (active); in the assay with IGROV1 ovarian, 1.08% (active); in the assay with OVCAR-3 ovarian it was -28.3% (active); in the assay with HS 578T breast, 25.6%. In addition, the growth with NCI/ADR-RES ovarian is -9.45% (active).
`CC(=O)c1c(O)c(C)c(O)c2c1OC1=CC(=O)/C(=C(/C)N)C(=O)C12C` (stereo not drawn): the growth with SK-MEL-2 melanoma was 94.8%; with SN12C renal, 92.8%; in the assay on UO-31 renal, 77.8%; with TK-10 renal, 99.4%; with ACHN renal it was 88.4%; in the assay with CAKI-1 renal, 87.1%. Further, the growth was 74.1% in the assay on A498 renal; 93.1% with CCRF-CEM leukemia; 73.3% in the assay on MOLT-4 leukemia; 69% with SR leukemia; 68.6% with RPMI-8226 leukemia; 81.8% with OVCAR-8 ovarian. Also, the growth in the assay on OVCAR-5 ovarian is 98.5%; in the assay on OVCAR-4 ovarian, 88.1%; with SK-OV-3 ovarian, 101%; with IGROV1 ovarian, 89.1%; in the assay with OVCAR-3 ovarian, 103%; in the assay on HS 578T breast it was 91.5%.
